Source: PubChem BioAssay (National Center for Advancing Translational Sciences (NCATS))
NS1 inh: influenza NS1 inhibition | Potency, µM (doses to about 46.1 µM) | hit rate 0.4% among 270,000 | AID 2326; calls by dose curve; further: actives are rising curves; nearly all actives have a fitted effect of over 50% in size
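A cell-based growth assay was used: compounds that relieve NS1-induced slow growth of budding yeast raise OD600. Assay medium was yeast nitrogen base with ammonium sulphate and -URA supplement, pH 6.0, with 2% galactose.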
Giardia FBPA inh-1: Giardia lamblia aldolase inhibition; purified Giardia FBPA; AID 2451; Potency, µM (highest dose often 59.6 µM), hits mostly inhibitors; hit rate 0.71% among 290,000; A8B2U2; further: nearly all actives have a fitted effect of over 55% in size
Target sequence (A8B2U2 whole entry, looked up): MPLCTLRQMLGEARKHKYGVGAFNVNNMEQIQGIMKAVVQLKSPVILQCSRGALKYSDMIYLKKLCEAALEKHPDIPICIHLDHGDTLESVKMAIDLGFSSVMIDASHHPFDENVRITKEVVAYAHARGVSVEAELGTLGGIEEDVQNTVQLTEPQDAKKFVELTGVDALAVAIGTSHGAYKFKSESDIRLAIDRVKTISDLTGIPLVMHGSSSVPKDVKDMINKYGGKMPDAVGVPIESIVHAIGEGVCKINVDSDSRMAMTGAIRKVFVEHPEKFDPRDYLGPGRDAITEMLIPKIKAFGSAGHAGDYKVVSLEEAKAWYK
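Giardia FBPA (40 nM reagent) was preincubated 10 min at RT with compound (up to 57.5 uM final), then substrate plus GAPDH/TPI/NAD/arsenate coupling system with diaphorase/resazurin was added; resorufin fluorescence (525/598 nm) was read after 20 min.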
AMA1 RON2 block: disrupts binding of P. falciparum AMA1 to RON2; AlphaScreen AMA1-biotinylated RON2 peptide binding; Potency, µM (highest dose often 58.2 µM), most hits filed as inhibitors; AID 720542; hit rate 0.2% among 360,000; further: nearly all actives have a fitted effect of over 45% in size
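AMA1 (3D7) with his tag at 25 nM final met compounds first, then biotinylated RON2 peptide at 25 nM; detection used donor plus acceptor beads, 10 µg/mL apiece, read by AlphaScreen after 30 min at room temperature.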
TbPYK inhibitor: inhibitors of Trypanosoma brucei pyruvate kinase; TbPYK enzyme, Kinase-Glo Plus ATP luminescence, 45 min; Potency, µM (series often up to 76.8 µM), usual class: inhibitors; hit rate 0.12% among 410,000; further: nearly all actives have a fitted effect of over 50% in size
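Readout: single end-point luminescence (Kinase-Glo Plus, 10 min). Reaction conditions were TbPYK/substrate plus 130 uM ADP, 45 min at RT, pH 7.2 TEA buffer. No-enzyme wells served as controls, and data were normalized before concentration-response fitting.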
LmPK inh: LmPK (Leishmania mexicana) enzyme inhibition | Q27686 | purified LmPK, Kinase-Glo ATP luminescence, 1 h | Potency, µM (highest dose often 57.5 µM), hits mostly inhibitors | hit rate 0.37% among 290,000
Target sequence (Q27686 whole entry, looked up): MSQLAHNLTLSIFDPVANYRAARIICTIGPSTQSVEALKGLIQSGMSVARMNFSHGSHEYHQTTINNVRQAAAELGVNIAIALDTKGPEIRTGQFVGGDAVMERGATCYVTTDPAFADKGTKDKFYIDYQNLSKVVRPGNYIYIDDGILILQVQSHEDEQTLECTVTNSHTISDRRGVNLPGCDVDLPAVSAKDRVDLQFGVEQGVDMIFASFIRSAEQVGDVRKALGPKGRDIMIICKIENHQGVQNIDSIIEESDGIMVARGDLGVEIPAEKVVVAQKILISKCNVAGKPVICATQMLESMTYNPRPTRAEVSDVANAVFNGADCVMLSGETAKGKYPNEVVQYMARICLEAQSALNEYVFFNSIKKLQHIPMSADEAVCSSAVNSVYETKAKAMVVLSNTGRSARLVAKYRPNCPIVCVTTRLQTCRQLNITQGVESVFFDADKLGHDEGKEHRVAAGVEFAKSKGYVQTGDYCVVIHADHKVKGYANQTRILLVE
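0.1 nM LmPK, 0.5 mM PEP, 0.1 mM ADP; 50 mM imidazole pH 7.2, 7 mM MgCl2, 50 mM KCl; 1 h RT. Kinase-Glo luminescence readout, normalized to no-enzyme (full inhibition) and uninhibited wells.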
Giardia growth: Giardia lamblia growth inhibition | AID 2785 | Giardia lamblia trophozoite growth inhibition | hit rate 5% among 1,500 | Potency, µM (top dose mostly 57.5 µM), actives largely listed as inhibitors | shares compounds with Giardia FBPA inh-1;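 further: trophozoites exposed to compound for 48 h at 37 °C; nearly all actives have a fitted effect of over 70% in size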
Mammal cell tox: counter-screen for Giardia aldolase inhibitors: mammalian cell toxicity; mammalian cell viability counter-screen, qHTS; AID 2786; shares compounds with Giardia FBPA inh-1; hit rate 4% among 1,500; Potency, µM (doses to about 57.5 µM), hits mostly inhibitors;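 further: Chinese hamster ovary cells used as mammalian cytotoxicity surrogate; viability measured as cellular ATP by luminescence; compound exposure lasted 48 h before reading; nearly all actives have a fitted effect of over 60% in size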
Giardia FBPA inh-2: confirmation of Giardia fructose-bisphosphate aldolase inhibitors | Potency, µM (doses to about 57.5 µM), most hits filed as inhibitors | AID 2787 | hit rate 5% among 1,500 | purified Giardia aldolase enzyme activity, qHTS | shares compounds with Giardia FBPA inh-1; further: nearly all actives have a fitted effect of over 45% in size
Rabbit aldolase: blocks rabbit muscle aldolase in Giardia aldolase selectivity test; shares compounds with Giardia FBPA inh-1; Rabbit muscle FBPA enzyme inhibition, selectivity counter-screen; Potency, µM (top dose mostly 57.5 µM), actives largely listed as inhibitors; hit rate 4% among 1,500; further: nearly all actives have a fitted effect of over 60% in size
GAPDH counter: counter-screen for Giardia aldolase inhibitors: GAPDH coupling enzyme; GAPDH coupling enzyme counterscreen, biochemical, qHTS; shares compounds with Giardia FBPA inh-1; Potency, µM (series often up to 57.5 µM), most hits filed as inhibitors; AID 2795; hit rate 6% among 1,500; further: nearly all actives have a fitted effect of over 55% in size
Hits are given with their value; . = inactive; ? = inconclusive; / = no result given; ! = not active in a repeat; [ ] = remark or other dose. Rows were chosen to be rich in hits. Some 1.2% of all compounds tested hit in one or more screens of this group. Unless noted, the call rests on the fitted dose curve; in most records, active means well fitted curve in the direction sought with a large enough effect; inconclusive means small, poorly fitted or top-dose-only effect, or another doubt; inactive means no such curve, though single readings can be large; an effect the other way counts as inactive or inconclusive.

SMILES	NS1 inh	Giardia FBPA inh-1	AMA1 RON2 block	TbPYK inhibitor	LmPK inh	Giardia growth	Mammal cell tox	Giardia FBPA inh-2	Rabbit aldolase	GAPDH counter
CCn1c(SCC(=O)NCc2ccco2)nc2ccccc2c1=O	.	.	.	.	.	/	/	/	/	/
O=C(NC(=S)Nn1cnnc1)c1ccc(F)cc1Cl	.	14µM	.	.	.	.	.	.	.	.
CCOC(=O)CCN1C(=O)[C@H]2[C@H]3[C@H](O)[C@H](O)C/C(=N/NC(=O)OCc4ccccc4)[C@@H]3CC[C@@H]2C1=O	/	.[12.9 µM]	/	/	/	/	/	/	/	/
O=C(Nc1nnc(-c2cccs2)o1)c1ccc(S(=O)(=O)N2CCOCC2)cc1	/	14.1µM	.	.	.	.[10.4 µM]	.	.	.	.
CCOC(=O)c1cnc(SCC)[nH]c1=O	.	.	.	.	.	/	/	/	/	/
O=C(CSc1n[nH]c(-c2cccnc2)n1)Nc1ccc(Br)cc1	.	14µM	.	.	.	?	.	.	.	.
COc1cccc([C@@H]2Oc3ccc(Br)cc3C[C@H]2OC(=O)NS(=O)(=O)c2ccc(F)cc2)c1	/	.	/	/	/	/	/	/	/	/
CC1CCCC/C1=N\NC(=S)Nc1cccnc1 (stereo unspecified)	.	18µM	.	.	.	.	.	.	.	.
CCCCC(=O)NC(=S)Nc1nnn(CCC)n1	/	1.8µM	.	.	.	.	40µM	.	.	?
COc1ccc(NC(C)=O)cc1NC(C)c1nc2sc(C)c(C)c2c(=O)[nH]1 (stereo unspecified)	/	8.9µM	.	.	.	.[10.4 µM]	.	?	?	?
COc1cc(/C=C2/C(=O)NC(=O)N(c3ccc(C)cc3)C2=O)cc(OC)c1OC	.	.	.	?	.	/	/	/	/	/
CN[C@H](CC(C)C)C(=O)N[C@H]1C(=O)N[C@@H](CC(N)=O)C(=O)N[C@H]2C(=O)N[C@H]3C(=O)N[C@H](C(=O)N[C@H](C(=O)O)c4cc(O)cc(O)c4-c4cc3ccc4O)[C@H](O)c3ccc(c(Cl)c3)Oc3cc2cc(c3O[C@@H]2OC(CO)[C@@H](O)[C@H](O)[C@H]2O[C@H]2C[C@](C)(N)[C@H](O)[C@H](C)O2)Oc2ccc(cc2Cl)[C@H]1O (stereo partly specified)	/	/	/	.	/	/	/	/	/	/
O=C(Nc1nccs1)c1ccccn1	/	18µM	.	.	.	?	.	.	.	.
CCC[C@H](NC(=O)[C@H](CC(C)C)N(C)C(=O)CNC(=O)[C@@H](NC(=O)[C@H](Cc1ccccc1)NC(=O)[C@H](CCCCN)NC(=O)[C@@H](N)CC(=O)O)C(C)C)C(N)=O	/	.	/	/	/	/	/	/	/	/
Cc1nnc(SCC2=C(C(=O)O)N3C(=O)C(NC(=O)COc4ccc(F)cc4)C3SC2)s1 (stereo unspecified)	/	/	.	.	/	/	/	/	/	/
O=C(CCN1CCc2ccccc2C1)Nc1ccccc1	.	15.8µM	.	.	.	.	.	.	.	.
CC(C)C[C@H](NC(=O)c1nc[nH]c1C(=O)NCCCCCNC(=O)OC(C)(C)C)C(=O)OC(C)(C)C	.	17.7µM	.	.	.	.	.	.	.	.
Cc1ccc(NS(=O)(=O)c2cc(-c3cc(C)no3)ccc2C(C)C)nc1	.	20µM	.	.	.	.	.	?	?	?
CC1CN(C(=S)NC(=O)c2ccc([N+](=O)[O-])cc2)CC(C)O1 (stereo unspecified)	.	20µM	.	.	.	5µM	.	.	.	.
CCCCN(C)S(=O)(=O)c1ccc(C(=O)Nc2nnc(C3=COCCO3)o2)cc1	/	17.7µM	.	.	.[11.5 µM]	?	.	.	.	.
Cc1cc(C)nc(N/N=C/c2ccccc2OCC(=O)O)n1	.	5µM	.	.	.	.	.	.	.	.
C#CCC(Cc1cnc2nc(N)nc(N)c2n1)c1ccc(C(=O)N[C@@H](CCC(=O)O)C(=O)O)cc1 (stereo partly specified)	/	/	/	.	/	/	/	/	/	/
COCCN(C(=S)Nc1ccc(OC)c(Cl)c1)C1CCN(C(C)C)CC1	/	11µM	.	.	.	?	.	.	.	.
N[C@@H](CSC(=O)c1ccccc1)C(=O)O	.	/	/	/	/	/	/	/	/	/
CCOC(=O)c1c(C)oc2nc(C)nc(NCC3CCN(Cc4ccc(F)cc4)CC3)c12	/	/	/	.	/	/	/	/	/	/
SMILES	NS1 inh	Giardia FBPA inh-1	AMA1 RON2 block	TbPYK inhibitor	LmPK inh	Giardia growth	Mammal cell tox	Giardia FBPA inh-2	Rabbit aldolase	GAPDH counter
Cc1ccc(/C=C2\SC(=S)N(CC3CCCO3)C2=O)o1 (stereo unspecified)	.	18µM	?	?	.	.	.	.	.	.
c1ccc(-c2nnc(CN3CCCCC3)o2)cc1	.	.	.	.	.	/	/	/	/	/
[N-]=[N+]=N[C@@H]1[C@H](O)[C@H](CO)O[C@@H]1n1cnc2c(N)ncnc21	.	/	/	/	/	/	/	/	/	/
CC1(C(=O)NC(=S)N(CCC#N)Cc2cccnc2)CC1(Cl)Cl (stereo unspecified)	.	18µM	/	/	.	.[10.4 µM]	.	.	.	.
O=C1CCCC=C1[C@@H](O)CCOC(c1ccccc1)(c1ccccc1)c1ccccc1	/	.	/	/	/	/	/	/	/	/
Cc1ccc(CC(Cc2nc3ccccc3[nH]2)c2nc3ccccc3[nH]2)cc1 (stereo unspecified)	/	.	/	/	/	/	/	/	/	/
CCc1c(O)nc(SC2CC(=O)N(c3ccc(F)c(Cl)c3)C2=O)[nH]c1=O (stereo unspecified)	.	3.2µM	.	.	.	.	.	?	.	.
CC(=O)N1CCN(CC(O)COc2ccc(Br)cc2)CC1 (stereo unspecified)	.	28µM	?	.	.	?	.	.	.	.
c1ccc(-c2csc(Nc3ccc4c(c3)OCCO4)n2)cc1	.	.	.	.	.	/	/	/	/	/
CCCC[C@@H]1C[C@H]1C(NC(=O)c1cccs1)c1ccc(Cl)cc1 (stereo partly specified)	/	.	/	/	/	/	/	/	/	/
Cc1cc(C)c2c(NC(=S)NC(=O)c3ccccc3)nn(C)c2n1	/	18µM	.	.	.	.[10.4 µM]	.	.	.	.
CCOc1ccc(-c2nonc2NC(=O)c2oc3ccc(Cl)cc3c2C)cc1	/	/	/	.	/	/	/	/	/	/
Brc1cccc(OCCCCn2cncn2)c1	.	28µM	.	.	.	.	.	.	.	.
Cc1cc(NC(=O)c2ccoc2C)ccc1Br	/	/	.	.	/	/	/	/	/	/
COCC(=O)N1CCC2(CC1)CN(C(=O)Nc1ccccc1)C2	/	.	/	.	/	/	/	/	/	/
Cn1c(=O)c2[nH]c([C@@H]3CC(=O)C[C@H](c4nc5c([nH]4)c(=O)n(C)c(=O)n5C)N3)nc2n(C)c1=O	.	/	/	/	/	/	/	/	/	/
C[C@@H]1C(=O)O[C@@H]1[C@@H](C)CO[Si](c1ccccc1)(c1ccccc1)C(C)(C)C	/	.	/	/	/	/	/	/	/	/
Nc1cc(=O)[nH]c(SCC(=O)Nc2cc(Cl)cc(Cl)c2)n1	.	.	.	.	.	/	/	/	/	/
COc1ccc(COc2cc(-c3cccc(OC)c3)nc3ccc(NC(=O)c4ccc(C)cc4)cc23)cc1	.	.	.	.	.	/	/	/	/	/
O=C(NNc1cccc(Cl)n1)C(F)(F)F	/	20µM	.	.	.	?	.	.	.	.
c1ccc(-c2n[nH]c(-c3ccccn3)n2)nc1	.	3.2µM	?	.	16µM	.	.	.	.	.
O=C(O)c1ccc(/C=C/c2ccc3cccc(O)c3n2)cc1	/	18µM	.	.	.	.	.	4µM	?	?
C=CCC(NCc1ccccc1)c1ccco1 (stereo unspecified)	.	.	.	.	.	/	/	/	/	/
CC(=O)NC(c1cccs1)c1cc([N+](=O)[O-])c2cccnc2c1O (stereo unspecified)	.	?	.	.	.	.	29µM	?	?	13µM
